{"source": "the supplement of paper PMC6992640"}
{"tested_on": "HCI11 (cells of an ER-positive luminal breast cancer xenograft)", "experiment": "cell viability (% of vehicle); higher = less cytotoxic", "settings": "10 µM; 72 h"}
{"smiles": "CC12CCC3c4ccc(O)cc4CCC3C1CCC2=O", "note": "(centres undefined) [Estrone]", "cell viability": 102}
{"smiles": "CO[C@@]1(NC(=O)[C@H](C(=O)[O-])c2ccc(O)cc2)C(=O)N2C(C(=O)[O-])=C(CSc3nnnn3C)CO[C@@H]21.[Na+].[Na+]", "note": "[Moxalactam (sodium salt)]", "cell viability": 66.4}
{"smiles": "CC(C)c1cc(C(=O)N2Cc3ccc(CN4CCN(C)CC4)cc3C2)c(O)cc1O", "cell viability": 124}
{"smiles": "Cl.O=C1NCC2(CCN(CCc3ccccc3)CC2)O1", "note": "[Fenspiride HCl]", "cell viability": 98.4}
{"smiles": "C#C[C@]1(O)CC[C@H]2[C@@H]3CCC4=CC(=O)CC[C@@H]4[C@H]3C(=C)C[C@@]21CC", "note": "[Etonogestrel]", "cell viability": 86.3}
{"smiles": "Cc1cc(Nc2cc(CN3CCOCC3)c3nc(C)c(Cc4ccc(Cl)cc4F)n3n2)n[nH]1", "cell viability": 196}
{"smiles": "CCCC1O[C@@H]2C[C@H]3[C@@H]4CCC5=CC(=O)C=C[C@]5(C)[C@H]4[C@@H](O)C[C@]3(C)[C@]2(C(=O)CO)O1", "note": "(some centres undefined) [Budesonide]", "cell viability": 140}
{"smiles": "CC(C)(C#N)c1cc(Cn2cncn2)cc(C(C)(C)C#N)c1", "note": "[Anastrozole]", "cell viability": 120}
{"smiles": "O=C(Nc1cccc2c(=O)cc(-c3nn[nH]n3)oc12)c1ccc(OCCCCc2ccccc2)cc1", "note": "[Pranlukast]", "cell viability": 101}
{"smiles": "CO[C@H]1C(=O)[C@]2(C)[C@@H](OC)C[C@H]3OC[C@@]3(OC(C)=O)[C@H]2[C@H](OC(=O)c2ccccc2)[C@]2(O)C[C@H](OC(=O)[C@H](O)[C@@H](NC(=O)OC(C)(C)C)c3ccccc3)C(C)=C1C2(C)C", "note": "[Cabazitaxel]", "cell viability": 89.2}
{"smiles": "COc1ccccc1OCC(O)CO", "note": "(centres undefined) [Guaifensin]", "cell viability": 102}
{"smiles": "O=C(Nc1c(Cl)cncc1Cl)c1ccc(OC(F)F)c(OCC2CC2)c1", "note": "[Roflumilast]", "cell viability": 124}
{"smiles": "CCCCCC(O)C=CC1C(O)CC(=O)C1CCCCCCC(=O)O", "note": "(centres undefined) [Alprostadil]", "cell viability": 104}
{"smiles": "C#CC1(O)CCC2C3CCC4=CC(=O)CCC4C3CCC21C", "note": "(centres undefined) [Norethindrone]", "cell viability": 97.8}
{"smiles": "CCCc1nc(C(C)(C)O)c(C(=O)O)n1Cc1ccc(-c2ccccc2-c2nn[nH]n2)cc1", "note": "[Olmesartan]", "cell viability": 113}
{"smiles": "CC12CCC3c4ccc(O)cc4CCC3C1CCC2O", "note": "(centres undefined) [Estradiol]", "cell viability": 93}
{"smiles": "N=C(N)NCCCC[C@@H]1NC(=O)CCSSC[C@@H](C(N)=O)NC(=O)[C@@H]2CCCN2C(=O)[C@H](Cc2c[nH]c3ccccc23)NC(=O)[C@H](CC(=O)O)NC(=O)CNC1=O", "note": "[Eptifibatide]", "cell viability": 93.4}
{"smiles": "C#CC1(O)CCC2C3CCC4=CC(=O)CCC4C3CCC21CC", "note": "(centres undefined) [Levonorgestrel]", "cell viability": 88.5}
{"smiles": "CCC(=O)OCC(=O)C1(OC(=O)CC)C(C)CC2C3CCC4=CC(=O)C=CC4(C)C3(Cl)C(O)CC21C", "note": "(centres undefined) [Beclomethasone dipropionate]", "cell viability": 123}
{"smiles": "C[C@@H]1C[C@H]2[C@H]3CCC4=CC(=O)C=C[C@]4(C)[C@@]3(F)[C@@H](O)C[C@]2(C)[C@@]1(O)C(=O)CO", "note": "[Dexamethasone (DHAP)]", "cell viability": 114}
{"smiles": "CCC(=O)OC1(C(=O)CCl)C(C)CC2C3CCC4=CC(=O)C=CC4(C)C3(F)C(O)CC21C", "note": "(centres undefined) [Clobetasol propionate]", "cell viability": 132}
{"smiles": "O=C(NS(=O)(=O)c1ccc(Br)s1)c1ccc(Cl)cc1Cl", "note": "[Tasisulam]", "cell viability": 148}
{"smiles": "Nc1nnc(-c2cccc(Cl)c2Cl)c(N)n1", "note": "[Lamotrigine]", "cell viability": 89.9}
{"smiles": "Cl.O=C(CCCN1CCC(O)(c2ccc(Cl)cc2)CC1)c1ccc(F)cc1", "note": "[Haloperidol hydrochloride]", "cell viability": 106}
{"smiles": "CC(=O)OC1(C(C)=O)CCC2C3C=C(C)C4=CC(=O)CCC4(C)C3CCC21C", "note": "(centres undefined) [Megestrol Acetate]", "cell viability": 91.8}
{"smiles": "O=c1c(O)c(-c2ccc(O)c(O)c2)oc2cc(O)cc(O)c12", "note": "[Quercetin]", "cell viability": 99.2}
{"smiles": "O=NN(CCCl)C(=O)NCCCl", "note": "[Carmustine]", "cell viability": 83.9}
{"smiles": "O=C(CCCN1CCN(c2ccccn2)CC1)c1ccc(F)cc1", "note": "[Azaperone]", "cell viability": 121}
{"smiles": "CC(NCCc1ccc(O)cc1)C(O)c1ccc(O)cc1.Cl", "note": "(centres undefined) [Ritodrine HCl]", "cell viability": 106}
